The panel holds about 83,000 compounds, 20% with a hit somewhere; the sample as a whole holds those more often.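 48-hour exposure, single concentration, 96-well plates; percent growth endpoint where 0 means no net growth. Active: below 10.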 Activity calls are given as the source filed them.
System: MDA-MB-435 melanoma
Experiment: NCI-60 one-dose screen, 48 h (100 = growth as untreated, 0 = no growth, -100 = all killed)
Conditions: 10 µM unless noted

| Structure (SMILES) | growth |
| --- | --- |
| COc1ccc(-c2nc3c(N)c(CO)cnc3s2)cc1 | 92.9% (inactive) |
| COc1ccc2c(c1)c(/C(O)=C1\COC(=O)C1=O)cn2Cc1ccc(F)cc1 | 109% (inactive) |
| Cc1ccc(/C=C/C(=O)c2cccc(OCCCOc3cccc(C(=O)/C=C/c4ccc(C)cc4)c3)c2)cc1 | 89.3% (inactive) |

System: SW-620 colon
Experiment: as above
Conditions: 10 µM unless noted

| Structure (SMILES) | growth |
| --- | --- |
| CCOc1ccc(-n2nc(C(=O)NCc3ccccc3OC)nc2-c2cc(OC)c(OC)c(OC)c2)cc1 | 58% (inactive) |
| O=C(CCCCCCN1CC(=O)N2[C@H](c3ccc(Br)cc3)c3[nH]c4ccccc4c3C[C@@H]2C1=O)NO | 20.4% (inactive) |
| CCN1C(=O)N(CC)C2Nn3c(s/c(=C\c4ccccc4Br)c3=O)=NC21 (stereo unspecified) | 17.4% (inactive) |
| COC(=O)c1nc(-c2ccccc2)oc1S(=O)(=O)NCC(c1ccc(Cl)cc1)N1CCOCC1 (stereo unspecified) | 18.7% (inactive) |
| CC1=C(C(=O)Nc2nc(-c3ccc(Cl)cc3)cs2)[C@H](c2ccc(O)cc2)NC(=O)N1 | 102% (inactive) |
| COc1ccc(C(=O)c2cc3c(N)c(C(=O)Nc4ccccc4)sc3nc2C)cc1 | 28.2% (inactive) |
| C#CC#CC#CC#CC#CC#CC#CC#CC[C@@H]1OC[C@@H](COC(=O)O[C@@H](C(=O)O[C@H]2C[C@@]3(O)[C@@H](OC(=O)c4ccccc4)[C@@H]4[C@]5(OC(C)=O)CO[C@@H]5C[C@H](O)[C@@]4(C)C(=O)[C@H](OC(C)=O)C(=C2C)C3(C)C)[C@@H](NC(=O)c2ccccc2)c2ccccc2)O1 | 101% (inactive) |
| CNCc1cccc2c1OCCOCCOCCNS(=O)(=O)c1ccc(cc1)-c1cnc(N)c(n1)C(=O)N2 | 15.5% (inactive) |
